Results taken from the supplement of paper PMC7695840.
Counter-ions that a name gives are not always drawn.

Columns and labels:
[1] = tested on: Staphylococcus aureus MW2 delta-mecA (mecA-); test: normalized GFP fluorescence (growth of mecA- strain) (fraction of control range); higher = more growth of mecA- strain; conditions: compound concentration: 150 uM; cefoxitin: subinhibitory; fluorescent label: GFP
How it was run: (§1)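 Single-replicate 1536-well plates carried 150 μM compound (1.5% DMSO), onto which 5 µL/well of a 1:1 mix of pre-induced S. aureus MW2 cells was dispensed: gene-carrying cells tagged with DsRed and deletion cells tagged with GFP, in LB with a subinhibitory antibiotic dose set daily. Incubation ran 20 h at 37 °C, 90% humidity, unshaken, followed by DsRed (540/590) and GFP (485/520) reads. Per-plate scaling of each channel used single-strain control medians, and plates with high untreated ratios and rows with DsRed/GFP >10 were excluded.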

[2] = tested on: Staphylococcus aureus MW2 (mecA+); test: normalized DsRed fluorescence (growth of mecA+ strain) (fraction of control range); higher = more growth of mecA+ strain; conditions: compound concentration: 150 uM; cefoxitin: subinhibitory; fluorescent label: DsRed
How it was run: as §1

SMILES	normalized GFP fluorescence [1]	normalized DsRed fluorescence [2]
c1ccc(CN(CC2=NCCN2)c2ccccc2)cc1	0.974	0.762
CCCCNC(=O)NS(=O)(=O)c1ccc(C)cc1	0.18	0.588
Cc1[nH]c2ccccc2c1CCNCc1ccc(/C=C/C(=O)NO)cc1 [Panobinostat]	0.228	1.43
O.O.O.O.O.O.O.O.O.O.O.O.O.O.O.O.O.O.O.O.O=S(=O)([O][Al])OC[C@H]1O[C@@](COS(=O)(=O)[O][Al])(O[C@H]2O[C@H](COS(=O)(=O)[O][Al])[C@@H](OS(=O)(=O)[O][Al])[C@H](OS(=O)(=O)[O][Al])[C@H]2OS(=O)(=O)[O][Al])[C@@H](OS(=O)(=O)[O][Al])[C@@H]1OS(=O)(=O)[O][Al].[Al]	0.405	0.842
CCC(=O)NCC[C@@H]1CCc2ccc3c(c21)CCO3	0.8	0.671
CC1=C(/C=C/C(C)=C/C=C/C(C)=C\C(=O)O)C(C)(C)CCC1 [Isotretinoin]	0.0743	1.06
CN(C)CCOC(C)(c1ccccc1)c1ccccn1 (stereo not drawn)	0.411	0.892
Cc1cccc(C)c1OCC(C)N (stereo not drawn)	0.344	1.02
CC1(C)[C@@H](O[C@H]2O[C@H](C(=O)O)[C@@H](O)[C@H](O)[C@H]2O[C@@H]2O[C@H](C(=O)O)[C@@H](O)[C@H](O)[C@H]2O)CC[C@]2(C)[C@H]3C(=O)C=C4[C@@H]5C[C@@](C)(C(=O)O)CC[C@]5(C)CC[C@@]4(C)[C@]3(C)CC[C@@H]12 [Glycyrrhizic acid]	0.122	1.7
NC(=O)[C@@H]1CCCN1C(=O)[C@H](Cc1c[nH]cn1)NC(=O)[C@@H]1CCC(=O)N1	0.621	0.766
Cc1ccc(NC(=O)c2ccc(CN3CCN(C)CC3)cc2)cc1Nc1nc(-c2cccnc2)cs1 [Masitinib (AB1010)]	0.0914	0.633
Nc1ccc(S(=O)(=O)c2ccc(N)cc2)cc1	0.296	0.89
CC1=CC(=O)c2ccccc2C1=O	0.0466	0.307
CC(=O)O[C@H]1CC[C@@]2(C)C(=CC[C@@H]3[C@@H]2CC[C@]2(C)C(c4cccnc4)=CC[C@@H]32)C1 [Abiraterone Acetate (CB7630)]	0.278	0.65
CCN(CC)CCCC(C)Nc1ccnc2cc(Cl)ccc12 (stereo not drawn)	0.506	0.443
CN1CCN(CC/C=C2/c3ccccc3Sc3ccc(S(=O)(=O)N(C)C)cc32)CC1	0.0289	1.9
Cn1c(=O)c2c(ncn2C)n(C)c1=O	0.319	0.708
Cc1noc(NS(=O)(=O)c2ccc(N)cc2)c1C	0.025	0.437
C[N+](C)(C)C[C@H](O)CC(=O)[O-] [L-carnitine (Levocarnitine)]	0.171	0.836
CN(c1nccc(=O)[nH]1)C1CCN(c2nc3ccccc3n2Cc2ccc(F)cc2)CC1 [Mizolastine (Mizollen)]	0.387	0.462
CN1CCCN=C1/C=C/c1cccc(O)c1	0.279	0.787
O=C(O)CCCC[C@@H]1SC[C@@H]2NC(=O)N[C@@H]21	0.414	0.604

SMILES	normalized GFP fluorescence [1]	normalized DsRed fluorescence [2]
O=C(c1ccc(F)cc1)C1CCN(CCn2c(=O)[nH]c3ccccc3c2=O)CC1	0.217	0.83
COc1ccc(-c2ccc3cc(C(=O)O)ccc3c2)cc1C12CC3CC(CC(C3)C1)C2	0.582	0.97
Oc1ccc(OCc2ccccc2)cc1	0.0954	0.522
CO[C@H]1C(=O)[C@]2(C)[C@@H](OC)C[C@H]3OC[C@@]3(OC(C)=O)[C@H]2[C@H](OC(=O)c2ccccc2)[C@]2(O)C[C@H](OC(=O)[C@H](O)[C@@H](NC(=O)OC(C)(C)C)c3ccccc3)C(C)=C1C2(C)C [Cabazitaxel (Jevtana)]	0.256	1.24
CC[C@]12C=CCN3CC[C@@]4(c5cc([C@@]6(C(=O)OC)C[C@@H]7C[C@@H](C(C)(F)F)CN(Cc8c6[nH]c6ccccc86)C7)c(OC)cc5N(C)[C@H]4[C@@](O)(C(=O)OC)[C@@H]1OC(C)=O)[C@@H]32 [Vinflunine Tartrate]	0.315	0.556
CN(C/C=C/C#CC(C)(C)C)Cc1cccc2ccccc12 [Terbinafine hydrochloride (Lamisil)]	0.111	0.483
N=C(N)NC(=O)c1nc(Cl)c(N)nc1N	0.602	0.971
COc1ccc(OC)c(C(O)CNC(=O)CN)c1 (stereo not drawn)	0.301	0.764
Cc1cccc(Nc2ccccc2C(=O)O)c1C [Mefenamic Acid]	0.0909	0.169
CC(=O)Nc1cccc(-n2c(=O)n(C3CC3)c(=O)c3c(Nc4ccc(I)cc4F)n(C)c(=O)c(C)c32)c1	0.179	1.12
CC1(C)NC(=O)N(c2ccc([N+](=O)[O-])c(C(F)(F)F)c2)C1=O	0.333	0.86
CS(=O)(=O)CCNCc1ccc(-c2ccc3ncnc(Nc4ccc(OCc5cccc(F)c5)c(Cl)c4)c3c2)o1 [Lapatinib Ditosylate (Tykerb)]	-0.0239	1.52
O=C(NCCN1CCOCC1)c1ccc(Cl)cc1 [Moclobemide]	0.558	0.739
CCC(C)n1ncn(-c2ccc(N3CCN(c4ccc(OCC5COC(Cn6cncn6)(c6ccc(Cl)cc6Cl)O5)cc4)CC3)cc2)c1=O (stereo not drawn)	0.389	0.642
O=C(O)c1cc(/N=N/c2ccc(S(=O)(=O)Nc3ccccn3)cc2)ccc1O [Sulfasalazine (Azulfidine)]	0.311	0.584
Clc1ccc(C(Cn2ccnc2)OCc2ccc(Sc3ccccc3)cc2)c(Cl)c1 (stereo not drawn) [Fenticonazole nitrate]	-0.002	0.0182
C[C@]12CC[C@@H]3c4ccc(O)cc4CC[C@H]3[C@@H]1C[C@@H](O)[C@@H]2O	0.63	0.459
O=C1N=C(O)NC1(c1ccccc1)c1ccccc1	0.309	1.06
C1CCC(C(CC2CCCCN2)C2CCCCC2)CC1 (stereo not drawn)	0.000248	0.0259
Cc1ccc(Nc2nccc(N(C)c3ccc4c(C)n(C)nc4c3)n2)cc1S(N)(=O)=O [Pazopanib]	0.64	0.586
CC(=O)OCC[N+](C)(C)C	0.311	0.859
c1cnc2cc3c(cc2n1)[C@@H]1CNC[C@H]3C1 [Varenicline tartrate]	0.504	0.508
